# According to PubChem BioAssay AID651582 (Sanford-Burnham Center for Chemical Genomics, 2012):
# Several values for one entry are separate records, joined by “and”; a condition that tells them apart may be missing. Equal entries are not always repeated. Among all 230,000 compounds or so, about 1,500 (0.65%) were called active.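 The calls were made as follows: active = pattern-corrected inhibition of lipid staining of at least 50% with the nuclear-stain viability signal not falling by more than 50%; inactive = the rest, inconclusive results apart.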 What follows is part of a selection rich in actives, with near analogues and random picks from the rest. Some structures have more than one record in an assay (separate samples or runs), and their calls can disagree.
# Assay: TAG lipid buildup reduction in H9c2 cells – cell-based, uHTS, fluorescence, primary screen (AID 651582);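 as to inhibition: 0% = DMSO wells and 100% = triacsin C control wells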
# Conditions: Nile Red lipid (TAG) fluorescence, at 12.5 µM, cells loaded with 200 µM oleic acid; DAPI nuclei signal change (viability), lower = more cytotoxic: measured here: DAPI nuclei count viability; inhibition: stronger effect = higher value
Compound,"DAPI nuclei signal change (viability), lower = more cytotoxic",inhibition
Cc1ccc(C)c(S(=O)(=O)N(C)c2ccc(OC(=O)C3CCN(C(=O)c4ccc(F)cc4)CC3)cc2)c1,0.336%,-28% (inactive)
CC1CCN(C(=S)c2cccc([N+](=O)[O-])c2)CC1,4.33%,-2.26% (inactive)
CC(C)(c1ccccc1)c1ccc(OCCN)cc1,10.8%,22% (inactive)
COc1ccc(-c2cc(NC=O)c3ncc(-c4cccc(C(=O)N(C)C)c4)n3c2)c(OC)c1,-42.3%,46% (inactive)
CCN1CCN(C(=O)c2ccccc2N(C)S(=O)(=O)c2ccc(C)cc2)CC1,-0.758%,7.33% (inactive)
C=CCC[C@H](Cc1ccc(F)cc1)C(=O)OC[C@H](C)NC(=O)[C@H](CC=C)CC(=O)N(CCO)Cc1ccccc1,-5.64%,27.4% (inactive)
O=C(COC(=O)/C=C/c1ccc(Cl)cc1)NC1CCS(=O)(=O)C1 (stereo unspecified),-1.68%,1.31% (inactive)
C=CCn1c(SCc2c(C)noc2C)nc2sc3c(c2c1=O)CCC(C)C3 (stereo unspecified),-30.5%,85.1% (active)
Cc1cccc(OCC(=O)OCC(=O)Nc2ccc(Cl)cn2)c1,5.47%,-14.4% (inactive)
CC1CCC2(CC1)NC(=O)N(CC(=O)c1ccc3c(c1)OCO3)C2=O (stereo unspecified),5.46%,-2.45% (inactive)
CSc1nc2ccc(NC(=O)c3c(F)cccc3F)cc2s1,1.73%,-11.3% (inactive)
Cc1ccc(Cc2c(-c3ccccc3)nc3ccc(Cl)cn23)cc1,0.00442%,-0.293% (inactive)
CC(=O)c1cccc(-c2cnc3c(NC=O)cc(-c4ccc(N(C)C)cc4)cn23)c1,-34.1%,25.5% (inactive)
CC1O[C@@H](OC2C(O)C(C)O[C@H](OC(=O)[C@]34CCC(C)(C)C[C@H]3C3=CCC5[C@@]6(C)CC(O)C(O[C@@H]7OC(CO)C(O)[C@@H](O)[C@@H]7O)[C@@](C)(C(=O)O)C6CC[C@@]5(C)[C@]3(CO)CC4)C2O[C@H]2OC(C)[C@@H](O[C@@H]3OCC(O[C@@H]4OC(CO)C(O)[C@H](O)C4O)[C@@H](O)[C@@H]3O)[C@H](O)C2O)C(O)C(O)C1O (stereo partly specified),-3.05%,18.4% (inactive)
O=CNc1cc(-c2ccc(C(=O)N3CCOCC3)cc2)cn2c(-c3ccc(F)cc3)cnc12,-10.1%,16.1% (inactive)
CCCCc1ccc(NS(=O)(=O)c2cccc(C(=O)N3CCCN(C)CC3)c2)cc1,4.43%,-11.5% (inactive)
Cc1ccsc1/C=N/Nc1ccc(Cl)nn1,-14%,5.97% (inactive)
COC(=O)c1ccc(NCc2cc(O)ccc2O)cc1,-40.6%,54.7% (active)
COc1ccc(-c2ccc(CN3C(CC(C)C)C(=O)N(Cc4cn(CC5CCCCC5)nn4)CCS3(=O)=O)cc2)cc1 (stereo unspecified),-3.84%,14.3% (inactive)
CCN(CC)CCC(c1ccc2c(c1)OCO2)c1c(OC)cc(OC)c2c(-c3ccccc3)cc(=O)oc12 (stereo unspecified),-32.4%,57.5% (active)
CCc1nc2c(OCC(=O)C(C)(C)C)cccn2c1N(C)C(=O)c1ccccc1F,-14.1%,14.9% (inactive)
O=C(COC(=O)c1ccccn1)NNC(=O)c1ccc(Br)cc1,1.16%,11.9% (inactive)
Cc1cc(NC(=O)CSc2ncc(C(F)(F)F)cc2Cl)no1,-5.5%,0.466% (inactive)
COc1ccc2sc(-c3ccc(N(C)C)cc3)c(C#CCO)c2c1,426%,66.7% (active)
COc1cc(NC(=O)c2cncc(-c3ccc(C#N)cc3)c2)cc(C(=O)Nc2cccc(C(F)(F)F)c2)c1,0.0489% and -1.97%,-19.1% (inactive) and 61.3% (active)

Compound,"DAPI nuclei signal change (viability), lower = more cytotoxic",inhibition
CC(C)n1cnc2c(Nc3cccc(Cl)c3)nc(N(CCO)CCCO)nc21,-20.3%,56.1% (active)
COc1cccc(NC(=O)c2cc(S(=O)(=O)N3CCc4ccccc43)cn2C)c1,-2.57%,-1.15% (inactive)
Cc1ccccc1Cn1c(C)c(C(=O)NCc2cccc(C(F)(F)F)c2)sc1=O,2.91%,13.2% (inactive)
CCCCCC(=O)Nc1ccc2oc(-c3ccncc3)nc2c1,-5.68%,4.08% (inactive)
CN(CC(=O)Nc1ccc(F)cc1)C(=O)c1ccc(-c2ccc(Cl)cc2)o1,0.479%,-10.2% (inactive)
CN(O)C(=S)c1ccccc1,-65.1%,90.7% (inactive)
COc1cc(OC)cc(C(=O)NNC(=O)CCOc2ccccc2OC)c1,-6.59%,7.42% (inactive)
Cc1cccc(NC(=O)c2cccc(C(F)(F)F)c2)c1,-13.3%,-0.148% (inactive)
Cc1cccc(N2CCN(c3ccc(NC(=O)/C=C\C(=O)O)cc3)CC2)c1,1.52%,7.15% (inactive)
O=C1Nc2ccc(Br)cc2/C1=N/N=C/C1=C(N2CCOCC2)C(=C\c2ccccc2)/CC1,-30.7%,142% (active)
O=C(COC(=O)/C=C/c1cccc(Cl)c1)NCc1cccs1,-2.53%,1.94% (inactive)
COc1cccc(NC(=O)C2(C)CCN2Cc2ccccc2Cl)c1 (stereo unspecified),10.6%,-19.4% (inactive)
C=CCC[C@@H](Cc1ccc(F)cc1)C(=O)OC[C@H](Cc1c[nH]c2ccccc12)NC(=O)[C@@H](CC=C)CC(=O)N(CCO)Cc1ccccc1,-6.98%,68% (active)
Cc1nc2ccccn2c(=O)c1NC(=O)c1ccc(Br)o1,4.97%,4.01% (inactive)
OCCCNc1nccc(-c2cc(Nc3cccc(Cl)c3)ncn2)n1,-53.6%,91.3% (inactive)
C=CCNC(=S)N/N=C/c1ccc(OCc2ccccc2)cc1,1.44%,9.8% (inactive)
NC(=O)c1ncn([C@@H]2O[C@H](CNCc3cnc(N4CCOCC4)s3)[C@@H](O)[C@H]2O)n1,-1.13%,2.87% (inactive)
Cc1cccc(NC(=O)c2nnn(-c3cccc(C(F)(F)F)c3)c2N)c1,-5.82%,3.82% (inactive)
NC(=O)c1ccccc1N(Cc1ccccc1)S(=O)(=O)c1ccccc1,-8.47%,2.63% (inactive)
N#Cc1ccc(-c2ccc3nccn3c2)cc1,18.4%,-21.5% (inactive)
CCN(CC)c1ncnc2c1ncn2[C@H]1CN(Cc2cccs2)C[C@@H](CO)O1,-0.273%,-11.2% (inactive)
CCCC[C@H]1COCCS(=O)(=O)N1Cc1cccc(Cl)c1,-5.51%,5.89% (inactive)
O=C(C[C@H]1C[C@H](C(=O)N2CCOCC2)[C@@]2(CCC3CCCC3)c3[nH]c4ccc(Cl)cc4c3CCN2C1=O)NCc1ccco1,8.62%,28.1% (inactive)
COC(=O)C1C(=O)c2c([nH]c(C(=O)OCCSC)c2C)CC1C (stereo unspecified),-3.66%,1.54% (inactive)
CC[C@]1(c2ccccc2OC)C(=O)N(C(=O)OC)N1C(=O)OC,11%,-4.89% (inactive)

Compound,"DAPI nuclei signal change (viability), lower = more cytotoxic",inhibition
COc1ccc(NC(=O)CN(C)CC(=O)Nc2cccc(C(F)(F)F)c2)cc1,6.16%,-9.17% (inactive)
C=CC(=O)Nc1ccc(Nc2ccnc(Nc3ccc(N4CCN(C)CC4)cc3)n2)cc1,-47%,88.2% (active)
Cc1ccccc1-c1cc(C(=O)NCc2cccs2)n(CC2CC(c3cccnc3)=NO2)n1 (stereo unspecified),-34.7%,-1.76% (inactive)
COc1ccc(-c2cc(-c3ccc(N)cc3)nc(N)c2C#N)cc1OC,172%,21.5% (inactive)
COC(=O)c1ccc(CN2CCCC(C(=O)Nc3cccc(-n4cnnn4)c3)C2)cc1 (stereo unspecified),3.39%,-0.9% (inactive)
O=C(CSc1c2c(nc3ccc(Cl)cc13)CCCC2)NCc1ccco1,13.7%,2.61% (inactive)
COc1ccc(S(=O)(=O)N2CCN(CC(=O)NCC3(N4CCOCC4)CCCCC3)CC2)cc1,-5.18%,-1.89% (inactive)
NC(=O)CSc1nnc(-c2cccc(S(=O)(=O)N3CCOCC3)c2)o1,2.86%,9.91% (inactive)
CN1CCn2cnc(C(=O)NCC(=O)OC(C)(C)C)c2C1=O,-1.68%,-2.56% (inactive)
CCCNC(=O)c1cc(C2CCCCN2S(=O)(=O)c2cn(C)cn2)on1 (stereo unspecified),4.91%,3.78% (inactive)
CC(=O)c1cccc(-c2ccc(CN3C(CC(C)C)C(=O)N(Cc4cn(CC5CCCCC5)nn4)CCS3(=O)=O)cc2)c1 (stereo unspecified),-20.7%,52.2% (active)
C(=N\N1CCN(c2ccccn2)CC1)/C1=C(N2CCOCC2)C(=C/c2ccccc2)/CC1,12.6%,8.28% (inactive)
O=C(NCCN1CCOCC1)c1ccc2c(c1)ncn2C1CCCC1,1.89%,-0.366% (inactive)
C=CCNC(=S)N/N=C/c1ccc(C)s1,-18.5%,56% (active)
CC(=O)Nc1ccc(-c2ccnc3c2CC(C(=O)NC(C)C)O3)cc1 (stereo unspecified),-1.71%,-1.68% (inactive)
COc1ccc2c(c1)O/C(=C\c1ccccc1O)C2=O,4.81%,-5.85% (inactive)
COc1ccc(S(=O)(=O)N2CCc3ccccc32)cc1C(=O)Nc1cc(S(C)(=O)=O)ccc1Cl,-36.5%,61.6% (active)
O=C(NCc1nnnn1-c1ccc(Cl)cc1)c1ccc2c(c1)OCO2,1.1%,-6.02% (inactive)
Cc1cccc(C(=O)Nc2nnc(S(=O)(=O)N3CCCCCC3)s2)c1,-4.18%,6.02% (inactive)
CC(=O)Oc1ccc(Cn2c(C)c(C(=O)NCc3ccc(C#N)cc3)sc2=O)cc1,-0.306%,-4.77% (inactive)
Cc1ccc(S(=O)(=O)N2CCN(C(=O)c3cc(S(=O)(=O)N4CCOCC4)ccc3F)CC2)cc1,-10.8%,2.68% (inactive)
CCCCN1C(=O)/C(=C/C=C2/C=Cc3ccccc3N2CC)SC1=S,10.9%,87.8% (active)
O=C(COc1ccc(Br)cc1)OCC(=O)c1ccc[nH]1,0.498%,-0.551% (inactive)
